PubChem BioAssay AID623868 (Vanderbilt High Throughput Screening Facility, 2012)
Hit rate of the full screen: of about 2,100 compounds, about 760 (36%) were called active.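 How the source made its calls: active means thallium-flux fluorescence traces judged by eye to show enhanced or reduced glutamate response, manual score 1 or -1, so both directions (some results past the limit were not filed as active); inactive means the rest, including fluorescent or raised-baseline compounds.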 Not all results are given here.

Assay: non-GIRK thallium flux modulation in mGlu8 cells, confirmation, counter-screen for GIRK activator project, cell-based, HEK-293 rmGlu8, no GIRK (AID 623868);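 further: extra codes mark interference with 3 for fluorescent and 4 for baseline rise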
Settings: thallium flux fluorescence, at 10 µM, actives lie on both sides, codes: 1 enhancer, -1 blocker, 0 none, thallium stimulus containing EC20 glutamate
For `COc1ccccc1-c1ccc(NC2CCCC2)nn1`, the manual score was -1 (active). In the case of `CC(C)C(=O)NC(=S)N(Cc1ccccc1)Cc1ccccc1`, the manual score is reported as 1 (active). For `Cc1ccc2c(c1)NC(=O)CC(c1ccccc1)=N2`, the manual score was 0 (inactive). With `C=CCn1c(N)c(C(=O)OC(C)(C)C)c2nc3ccccc3nc21` the manual score was -1 (active). In the case of `CS(=O)(=O)c1ccc2nc(NC(=O)C3C4C=CC(C4)C3C(=O)O)sc2c1` (stereo not drawn), the manual score is reported as 0 (inactive). With `CNC(=S)N/N=C/c1ccc(C(C)C)cc1` the manual score was 1 (active). With `CC(C)CC(=O)Nc1cccc2c1C(=O)N(c1ccccc1)C2=O` the manual score was -1 (active). With `Cc1cc(=S)[nH]c2c(C)cccc12` the manual score was 1 (active). For `CN1/C(=C\C=C2/C(=O)Oc3ccccc3C2=O)C(C)(C)c2ccccc21`, the manual score was 3 (inactive). For `C/C(=N\NC(=O)c1cccc(F)c1)c1ccc(Br)s1`, the manual score was 1 (active). For `Cn1ncc2cc(NC(=S)NC(=O)c3ccccc3)ccc21`, the manual score was 1 (active). With `S=c1nn[nH]n1C12CC3CC(CC(C3)C1)C2` the manual score was 1 (active). For `O=C(Nc1ccc(Cl)cc1)NC1CCCCC1Cc1ccco1` (stereo not drawn), the manual score was 0 (inactive). With `O=C1C(Cl)=C(N2CCOCC2)C(=O)N1c1cccc(Cl)c1` the manual score was 0 (inactive). For `CN(C)CCCOc1ccc(C(C)(C)c2ccccc2)cc1`, the manual score was 0 (inactive). For `COC(=O)c1ccc(-n2c(C)cc(C(=O)CSc3ccc(NC(C)=O)cc3)c2C)cc1`, the manual score was 0 (inactive). For `CSc1nc(-c2ccccc2)[nH]c(=S)c1C(C)=O`, the manual score was 1 (active). For `COc1ccc(Nc2nc(C)cc(C)c2C#N)cc1OC`, the manual score was 0 (inactive). With `CCCSc1nc(C)nc2c1c(=O)n(C)c(=O)n2C` the manual score was 0 (inactive). For `Cc1cc(C)cc(NC(=O)Cn2cc3c(n2)CCCCC3)c1`, the manual score was 0 (inactive). In the case of `CC(c1ccccc1)n1c(SCC(=O)N2CC(=O)Nc3ccccc32)nc2ccccc2c1=O` (stereo not drawn), the manual score is reported as 0 (inactive). In the case of `Cc1sc2ncnc(SCc3ccco3)c2c1C`, the manual score is reported as 0 (inactive). In the case of `CCc1ccc(Nc2nc3ccccc3c(=O)s2)cc1`, the manual score is reported as 1 (active). With `O=C(Nc1cccc(-c2nnc(-c3ccccc3)o2)c1)C1CCCO1` (stereo not drawn) the manual score was 0 (inactive). For `O=C(Nc1nc(-c2ccccn2)cs1)c1ccc(Br)s1`, the manual score was 1 (active). For `Cc1csc(NC(=S)Nc2cccc(Cl)c2)n1`, the manual score was 1 (active). For `Cc1cccc(/C=C/C(=O)c2cc(Br)ccc(=O)c2O)c1`, the manual score was 1 (active). For `CCC1=NN(C(=O)c2cccc(Br)c2)C(O)(c2ccc(Br)cc2)C1` (stereo not drawn), the manual score was 1 (active). In the case of `Cc1ccc(NC(=O)COc2cccnc2[N+](=O)[O-])cc1S(=O)(=O)N1CCCCC1`, the manual score is reported as 0 (inactive). For `Cc1ccc2c(CC(=O)NC3CCCc4ccccc43)coc2c1` (stereo not drawn), the manual score was 0 (inactive). In the case of `CC(C)n1cc(NC(=O)c2cc(-c3ccccc3)on2)cn1`, the manual score is reported as 1 (active). With `Cc1ccc(NC2=NC(=S)N(CC#N)C23CCCCC3)cc1` the manual score was 1 (active). With `COc1cccc(NC(=O)Nc2cccs2)c1` the manual score was 0 (inactive). With `CNC(=S)N/N=C1\C(=O)c2cccc3cccc1c23` the manual score was 1 (active). For `CCCCCCCC1CC(CSC(=N)N)OC1=O` (stereo not drawn), the manual score was 0 (inactive). For `O=C(NC(=S)Nc1ccccc1N1CCCC1)c1ccc(-c2cccc([N+](=O)[O-])c2)o1`, the manual score was 0.5 (inactive). In the case of `CCOc1ccccc1N1CCN(S(=O)(=O)c2cccs2)CC1`, the manual score is reported as 0 (inactive). With `COc1cccc(NC(=O)C(Sc2nc3ccccc3c(=O)n2CC(C)C)c2ccccc2)c1` (stereo not drawn) the manual score was 1 (active). For `C/C(=N/NC(=S)Nc1ccccc1)c1ccc2c(c1)OCO2`, the manual score was 1 (active). With `CCOC(=O)c1c(NS(=O)(=O)c2ccc(Br)cc2)sc2c1CCC2` the manual score was 1 (active). For `Cc1ccc(C)n1-c1ccc(C(=O)NN)cc1`, the manual score was 0 (inactive). For `Oc1c(N=Nc2ccccn2)ccc2ccccc12`, the manual score was 1 (active). With `O=C(Cc1ccccc1)NC(=S)Nc1cccc(C(F)(F)F)c1` the manual score was 0 (inactive). In the case of `Fc1ccc(/C=N/n2c(-c3cccs3)n[nH]c2=S)cc1`, the manual score is reported as 1 (active). With `CCNC(=O)NC(=O)COC(=O)CCCSc1nc2ccccc2[nH]1` the manual score was 0 (inactive). With `CN1CC=C2C(C#N)=C(N)C(C#N)(C#N)[C@H](c3cccc(Cl)c3)C2C1` (stereo partly drawn) the manual score was 3 (inactive). In the case of `N#CCCN(Cc1ccccc1)C(=S)NC(=O)c1ccccc1`, the manual score is reported as 1 (active). In the case of `C/C(=N\NC(=O)c1ccccc1)c1nc2ccccc2n1C`, the manual score is reported as 0 (inactive). For `CC(C)N(C(=O)CN(C#N)c1nc(N(C)C)nc(N(C)C)n1)c1ccccc1`, the manual score was 0 (inactive). For `COc1cc(/C=C2/C(=O)N=C(N)N2C)cc(OC)c1OC`, the manual score was 0 (inactive). In the case of `Cc1ccc2cccc(NC(=S)NC(=O)c3ccn(C)n3)c2n1`, the manual score is reported as 0 (inactive). In the case of `c1ccc(Cc2nnc(-c3ccccc3)o2)cc1`, the manual score is reported as 0 (inactive). In the case of `Cc1ccccc1Cn1c(=N)n(CC(=O)c2ccco2)c2ccccc21`, the manual score is reported as 0 (inactive). With `Cc1cc(C)c(-n2c(C)cc(/C=C3/NC(=O)NC3=O)c2C)c(C)c1` the manual score was 0 (inactive). With `Clc1ccccc1-c1nnc2sc(-c3ccccn3)nn12` the manual score was 0 (inactive). For `S=c1nc(C2CC2)[nH]c2ccccc12`, the manual score was 1 (active). With `CCOC(=O)C1=NN(C(=O)c2ccc(C)cc2)C(O)(c2ccc(Cl)cc2)C1` (stereo not drawn) the manual score was 1 (active). With `CS(=O)(=O)N(CCc1ccccc1)CC(=O)NCc1ccc2c(c1)OCO2` the manual score was 0 (inactive). For `Cc1ccc(OCC(O)Cn2c(=N)n(Cc3ccccc3)c3ccccc32)cc1` (stereo not drawn), the manual score was 0 (inactive). In the case of `Cc1ccc2nc(NCc3ccccc3)[nH]c2c1`, the manual score is reported as 0 (inactive). In the case of `CN(Cc1ccccc1)C(=S)NC(=O)C1CCCCC1`, the manual score is reported as 1 (active). In the case of `COc1ccc(OCC(=O)NC(=S)Nc2ccc(N3CCOCC3)c(Cl)c2)cc1`, the manual score is reported as 0 (inactive). For `Oc1oc(-c2cccc3ccccc23)nc1/C=N/c1nccs1`, the manual score was 1 (active). In the case of `CC1=C(n2nnc3ccccc32)C(c2ccccc2)C(C#N)=C(N)O1` (stereo not drawn), the manual score is reported as 0 (inactive). For `CCOC(=O)N1CCN(C(=O)CSc2ncnc3ccccc23)CC1`, the manual score was 0 (inactive). With `N=c1oc2ccc3ccccc3c2cc1-c1nc(-c2ccccc2)cs1` the manual score was 3 (inactive). For `C=CCn1c(=O)c2c(C)c(C)sc2n2c(Nc3ccc(OC)cc3)nnc12`, the manual score was -1 (active). For `Brc1ccccc1C1=Nn2c(nnc2-c2ccccc2)SC1`, the manual score was 0 (inactive).
